The results in this text go back to PubChem BioAssay AID743088 (The Scripps Research Institute Molecular Screening Center, 2013).

The test has as its system Imidazoline I2 Central. The test is described as follows: off-target binding across receptor panel, profiling panel, selectivity assay for AVPR1a antagonist project, biochemical, Panlabs HitProfilingScreen (AID 743088). As to conditions: Panlabs radioligand binding panel, 30 targets, at 10 µM, active compounds read high.

Unmarked numbers belong to inactive results.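 How the source made its calls: active means binding inhibited by at least 50%, or stimulated by at least 50%, shown as inhibition of -50% or lower; inactive means the rest.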

On to `O=C(C1CCN(c2ccc(Cl)cn2)CC1)N(CC1CC1)c1ccc(Cl)cc1`, for which the inhibition of binding was 27%.
